The supplement of paper PMC6555819

Columns and labels:
Assay in all cases: PBM binding z-score (relative to random genomic background probes); higher = stronger binding; sequences stand for … in GC…GCGATTGACAGCGTAGAATGAAGG
[1] = test system: PPARg:RXRa DBDmut IVT, anti-RXR (DBD mutation: RXRa K156A/R161A, NR concentration 270 nM, RXRa partner concentration 90 nM)
Method in brief: (§1)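 The probes on custom Agilent 4×180K protein-binding microarrays were double-stranded, with 34-nt variable regions bearing direct-repeat seeds, single-nucleotide variants, half-site ablations and random human genomic background sequences. Incubation lasted 1 h with ligand-free nuclear receptor dimers in PBS pH 7.4, 2% milk, 0.02% Triton X-100, 1 mM DTT, 0.2 mg/mL BSA and 0.4 mg/ml salmon testes DNA. Antibodies against each partner (one per run) detected bound dimers, and fluorescence scans were regression-normalized. Binding z-scores take the random background probes as reference.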

[2] = test system: PPARg:RXRa IVT, anti-PPARg (NR concentration 270 nM, RXRa partner concentration 90 nM)
Method in brief: as §1

[3] = test system: PPARg DBDmut:RXRa IVT, anti-PPARg (DBD mutation: PPARg1 K132A/R137A, NR concentration 270 nM, RXRa partner concentration 90 nM)
Method in brief: as §1

[4] = test system: PPARg DBDmut IVT, anti-PPARg (DBD mutation: PPARg1 K132A/R137A, NR concentration 270 nM)
Method in brief: as §1

[5] = test system: PPARg homodimer (NR concentration 180 nM)
Method in brief: as §1

[6] = test system: PXR:RXRa (NR concentration 270 nM, RXRa partner concentration 90 nM)
Method in brief: as §1

[7] = test system: PXR homodimer (NR concentration 270 nM)
Method in brief: as §1

[8] = test system: RARa:RXR (NR concentration 270 nM, RXRa partner concentration 90 nM)
Method in brief: as §1

[9] = test system: RARa homodimer (NR concentration 270 nM)
Method in brief: as §1

[10] = test system: RARb:RXRa (NR concentration 270 nM, RXRa partner concentration 90 nM)
Method in brief: as §1

Sequence	PBM binding z-score [1]	PBM binding z-score [2]	PBM binding z-score [3]	PBM binding z-score [4]	PBM binding z-score [5]	PBM binding z-score [6]	PBM binding z-score [7]	PBM binding z-score [8]	PBM binding z-score [9]	PBM binding z-score [10]
GCTTGTAGATCAAGGTTAATAAAGACTAAGCTAA	1.14	0.996	-0.734	0.456	-0.133	0.16	0.327	0.282	0.0284	0.519
AGAATGAGGTTATACGTAGTTCAGGGAAGAAAGT	3.46	2.53	1.03	0.605	0.814	3.07	0.774	2.66	0.46	1.96
CCGAGTAGGTTATGTGGCATTCAGGCAACGGTGA	3.28	2.2	-0.431	-0.42	0.696	-0.298	-0.313	-0.131	0.978	0.573
TCTATTAGTTAAAGGGCAACCGACGAGTCCGTTT	2.36	0.552	0.374	1.04	1.7	1.32	0.941	1.18	1.13	2.47
ACTAGCATGCCAAGGGTCACTCAAGATTAGTCCG	0.455	2.66	-0.409	0.469	2.73	3.31	-0.0678	4.02	0.721	3.38
CCTGCTGGGCCAAGGTCATTGATCAGTCAAAGCA	0.105	1.18	-1.48	-1.47	2.84	3.79	1.84	3.92	-0.536	3.48
AGAACGAGGGCACTCTGAGTTGATAGCAGAGTAG	3.52	2.74	0.243	-0.0516	-0.209	1.14	-0.0913	0.301	-0.677	1.84
CCGACTGGGGCAGTAAGGTTACCATACCATCCGG	2.7	2.69	-1.07	-1.44	0.0978	0.28	-0.0319	0.762	-0.538	1.34
GCTTACGGGTCAAAGGTTATAGCTTGAATAGAAT	4.25	5.72	1.28	1.02	1.88	5.86	0.119	7.89	0.811	4.34
GCTGCTAGGTCAACTGATCGTCAGCTAAAGCTCG	4.99	4.1	0.249	-0.779	0.899	1.23	-0.904	2.14	-0.582	4.19
CAAACTAGGTCTAAGGTCAAAGTCGAGCCAACCA	3.97	5.92	1.31	0.848	2.46	4.42	1.59	4.7	1.21	4.14
CCTACTGGGCCATTCAGAGGTCATTAATCATATG	4.22	4.37	0.0729	0.0343	2.11	4.17	2.46	3.83	0.0599	2.88
GTAACGAGGGCAAGTTGATAGCAGAGTTTGATGG	3.49	3.09	0.298	0.937	0.983	0.884	1.23	0.596	0.449	2.58
CCGACTGTGGCATAAGGTTACCATAAGCCAGCCC	1.12	0.305	-0.617	-0.541	0.621	0.365	0.018	0.961	0.166	0.964
GCTCGGAGGAAAAGGTCAGAGCTTTGTCCGTAGA	-0.0327	1.11	-1.39	-0.963	1.55	2.93	-0.551	3.96	0.159	3.95
TAGCCTAGGCCATTGGGCCAGTATAGTACGCATC	-0.378	0.553	-1.56	-0.875	-1.33	-0.947	-0.712	-0.936	-0.489	0.356
CATACAGGGTCAGTTAGGCCAGAGTAGGGACGGC	0.861	2.08	1	0.259	2.09	1.55	0.258	2.17	0.791	3.67
CCAAGCAGGCCAGGGTCACTCAAGCATTTCGCTT	0.264	0.738	-0.543	-1.4	1.53	2.65	-0.14	3.4	0.312	2.61
ATCTCTAGGTGACAAGTTCAGTGAAAGAGAGGAC	4.9	4.99	1.89	2.47	0.963	1.33	1.38	0.974	0.324	2.12
CCTGCTAGGTCATTGGTCAGCTAAAGCAGCTCGC	3.86	3.73	0.135	-0.404	1.24	1.47	0.029	2.07	-0.492	3.97
ACAGAGAGGTGATGAAGGTAACTCAGGCTATCAT	1.04	1.11	0.359	-0.0267	0.505	0.0565	0.268	0.393	0.478	0.825
CCTCGGACGACAACAGGAGGTCAGAGCTGCCAGA	-0.649	0.0157	-0.728	-1.24	1.84	1.67	0.467	2.11	0.372	1.96
TCTTATAGGTAAAAGGTGAAAGTCGGTGTGGTAA	5.43	5.26	1.47	1.32	3.07	1.92	0.675	3.31	1.6	2.21
CCTTACGGGTCACGAGGTTATAGGACGACGAGCG	4.3	5.38	1.39	0.939	1.95	4.53	0.176	5.99	1.17	4.56
